In the library only some 7.9% were active in any assay of this set; here they are far more common.
FMDV antiviral: blocks foot and mouth disease virus. Potency, µM (titrated, usually from 57.9 µM), hits mostly inhibitors. hit rate 1.2% among 410,000. FMDV antiviral cell-based qHTS; calls by dose curve; tested in HEK293T cells; further: read-out not given here; nearly all actives have a fitted effect of over 45% in size
Lassa entry inh: blocks Lassa virus binding to or entry into cells | hit rate 1.2% among 300,000 | Lassa virus pseudotype entry inhibition, cell reporter | AID 540256 | Potency, µM (titrated, usually from 37.9 µM), actives largely listed as inhibitors; calls by dose curve; tested in HEK293 cells; further: nearly all actives have a fitted effect of over 50% in size
HCV inh: blocks hepatitis C virus; Huh7.5.1 HCVcc-Cre infection, luciferase reporter, 44 h; Potency, µM (highest dose often 41.8 µM), most hits filed as inhibitors; hit rate 3.4% among 340,000; AID 651820; active means well fitted inhibition curve with a large enough effect; inconclusive means small, poorly fitted or top-dose-only effect, or another doubt; inactive means no such curve, though single readings can be large or run the other way
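Luciferase read-out (15 sec integration) after a 15 min room-temperature substrate step quantifies HCVcc-Cre infection. Cells, 1,000 per well, had compound added 4 h post-plating, then virus at ~0.5 moi, and were cultured 44 h.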
HCMV inh: inhibitors of human cytomegalovirus; activity change, negative = inhibition, % at 57.5 µM; AID 1259415; hit rate 4.5% among 410,000; HFF cells, HCMV-luciferase reporter, 72 h; hits give low values; in the data active means activity change below about -60%; inconclusive means no clear call, values can overlap the other calls; inactive means above about -39%
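HFF cells seeded 16 h at 37C, treated with compounds, infected with luciferase-reporter HCMV at MOI 1 PFU/cell; luciferase read at 72 h post infection, normalized to buffer-only and Salinomycin controls.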
Marburg entry inh: blocks Marburg virus binding to or entry into cells. Potency, µM (titrated, usually from 37.8 µM), most hits filed as inhibitors. hit rate 1.8% among 300,000. Marburg virus pseudotyped entry inhibition, cell reporter; calls by dose curve; tested in HEK293 cells
Each line names hits and unclear results; the compound was inactive in the other large screens; ! = not confirmed by another sample.

CN(CC(=O)Nc1cccc(S(=O)(=O)N2CCOCC2)c1)CC(=O)Nc1ccc(Cl)c(C(F)(F)F)c1	FMDV antiviral inconclusive, Lassa entry inh inconclusive, HCV inh inconclusive, HCMV inh -75, Marburg entry inh inconclusive
CCOC(=O)C1CCN(C(c2ccc(C)cc2)c2c(O)cc(C)n(CCOC)c2=O)CC1 (centres undefined)	none (no result: HCV inh, Marburg entry inh)
Cc1c(O)ccc2c(CN(C)Cc3ccccc3)cc(=O)oc12	Lassa entry inh inconclusive, HCMV inh -67, Marburg entry inh 12µM
O=C(C1CCCN(S(=O)(=O)c2ccc(Cl)cc2)C1)N(Cc1cccs1)C1CC1 (centres undefined)	FMDV antiviral inconclusive, HCV inh 10µM, Marburg entry inh inconclusive
CCOc1ccccc1CNC(=O)C1CCCN(c2nnc(C)c3c(C)n(-c4ccccc4)nc23)C1 (centres undefined)	HCV inh inconclusive, HCMV inh -107 (no result: Marburg entry inh)
Cc1cccc(C(=O)NC(C(=O)Nc2cccc(S(=O)(=O)N3CCCC3)c2)C(C)C)c1 (centres undefined)	HCV inh inconclusive (no result: Lassa entry inh, Marburg entry inh)
Cc1ccccc1C(=O)Nc1c(C(=O)N(CCN(C)C)Cc2ccco2)oc2ccccc12	HCV inh inconclusive (no result: Lassa entry inh, Marburg entry inh)
CCN(Cc1ccccc1)c1ncnc2c1cnn2-c1ccc(F)cc1	none (no result: HCV inh, Marburg entry inh)
CN(C)CCN(Cc1ccco1)C(=O)c1oc2ccccc2c1NC(=O)c1ccccc1	HCMV inh -61 (no result: HCV inh, Marburg entry inh)
Cc1cccc(N2CCN(S(=O)(=O)c3ccc4c(c3)C(C(C)C)C(=O)N4)CC2)c1C (centres undefined)	Lassa entry inh 1.3µM, HCMV inh inconclusive (no result: HCV inh, Marburg entry inh)
Cc1ccc(-n2nc3c(N4CCC(C(=O)NCCc5ccccc5C)CC4)nnc(C)c3c2C)cc1	FMDV antiviral inconclusive, HCV inh 7.9µM (no result: Marburg entry inh)
CCCOc1ccc(-c2nnc(-c3cccs3)o2)cc1	Lassa entry inh 2µM
Cc1c(O)ccc2c(CN3CCN(Cc4ccccc4)CC3)cc(=O)oc12	FMDV antiviral inconclusive, HCMV inh -62 (no result: Lassa entry inh, Marburg entry inh)
COc1ccc(-n2nc3c(N4CCC(C(=O)NCc5ccccc5C)CC4)nnc(C)c3c2C)cc1	Lassa entry inh inconclusive, HCV inh 11µM, HCMV inh inconclusive, Marburg entry inh inconclusive
CCN(CC)CCN1C(=O)C(O)=C(C(=O)c2cccs2)[C@@H]1c1ccccn1	none (no result: FMDV antiviral, Lassa entry inh, HCV inh, HCMV inh)
COc1ccc(C(c2nnnn2-c2ccc(OC)cc2)N2CCC(n3c(=O)[nH]c4ccccc43)CC2)cc1 (centres undefined)	FMDV antiviral inconclusive, HCMV inh -61 (no result: Lassa entry inh, HCV inh, Marburg entry inh)
Cc1nn(-c2ccccc2)c(N)c1Sc1ccccc1[N+](=O)[O-]	FMDV antiviral inconclusive, Lassa entry inh 6.3µM, HCV inh inconclusive, Marburg entry inh inconclusive
COc1cccc(NC(=O)c2oc3ccccc3c2NC(=O)C(C)(C)C)c1	Lassa entry inh inconclusive, HCV inh 8.9µM, HCMV inh inconclusive, Marburg entry inh inconclusive
COc1ccc(NS(=O)(=O)c2cc(Br)cc3c2N(C(=O)C2CC2)CC3)cc1OC	Lassa entry inh inconclusive, HCMV inh inconclusive (no result: HCV inh, Marburg entry inh)
Nc1c(-c2ccccc2)cnn1-c1cccc([N+](=O)[O-])c1	none
NS(=O)(=O)c1ccc(NC(=O)CCC(=O)c2cccs2)cc1	none (no result: Lassa entry inh, Marburg entry inh)
CN(CC(=O)Nc1cc(S(=O)(=O)N2CCCC2)ccc1Cl)Cc1cccs1	HCV inh 6.3µM (no result: Lassa entry inh, Marburg entry inh)
Cc1cc(C)cc(Nc2ccc3nonc3c2[N+](=O)[O-])c1	FMDV antiviral inconclusive, HCV inh inconclusive, HCMV inh -83
COc1ccc(-n2cc(-c3ccccc3)c3c(=O)[nH]cnc32)cc1	Lassa entry inh 21µM, Marburg entry inh inconclusive
COc1cccc(CNC(=O)c2oc3c(c2C)-c2nn(Cc4cccc(Cl)c4)cc2CC3)c1OC	none (no result: HCV inh, Marburg entry inh)
Cc1nn(-c2ccccc2)c(N)c1Sc1cccc([N+](=O)[O-])c1	FMDV antiviral inconclusive, HCV inh inconclusive, HCMV inh -76
CCN(CC(=O)Nc1cc(S(=O)(=O)N2CCOCC2)ccc1Cl)Cc1ccccc1	FMDV antiviral inconclusive, HCV inh 7.9µM (no result: Lassa entry inh, Marburg entry inh)
Cn1c2c(c(=O)n(C)c1=O)[C@@](NC(=O)C(C)(C)C)(C(F)(F)F)C(=O)N2	none (no result: FMDV antiviral, Lassa entry inh, HCV inh, HCMV inh)
CCOc1ccc(CNC(=O)Cn2cc3c(n2)-c2c(oc(C(=O)N4CCOCC4)c2C)CC3)cc1	HCMV inh -63 (no result: HCV inh, Marburg entry inh)
CCOC(=O)c1[nH]c2ccc(OC)cc2c1NC(=O)CCN1CCC[C@@H](C)C1	none (no result: FMDV antiviral, Lassa entry inh, HCV inh, HCMV inh)
COc1ccc(-n2nc3c(N4CCCC(C(=O)NCCc5ccccc5C)C4)nnc(C)c3c2C)cc1 (centres undefined)	HCMV inh -87 (no result: HCV inh, Marburg entry inh)
Cc1cccc(C)c1NC(=O)c1oc2c(c1C)-c1nn(Cc3ccccc3)cc1CC2	FMDV antiviral inconclusive, HCMV inh -82 (no result: HCV inh, Marburg entry inh)
Cc1nn(S(=O)(=O)c2ccc([N+](=O)[O-])cc2)c(C)c1Sc1ccccc1	none (no result: HCV inh)
O=C(COc1ccc(S(=O)(=O)N2CCOCC2)cc1)Nc1ccc(Cl)c(C(F)(F)F)c1	Lassa entry inh inconclusive, HCV inh inconclusive, Marburg entry inh inconclusive (no result: FMDV antiviral)
CCOC(=O)NNc1ccc2nonc2c1[N+](=O)[O-]	Lassa entry inh inconclusive, HCV inh inconclusive, Marburg entry inh 11µM (no result: HCMV inh)
Cc1c(C(=O)NCCN(C)C)oc2c1-c1nn(Cc3cccc(Cl)c3)cc1CC2	HCMV inh -68 (no result: HCV inh, Marburg entry inh)
Cc1cccc(-c2nc(CSCC(=O)NCCc3ccc(Cl)cc3)c(C)o2)c1	none (no result: HCV inh)
CC#CCN1C(=O)NC(c2ccccc2)C(C(=O)OCC)=C1c1ccccc1 (centres undefined)	none (no result: FMDV antiviral, Lassa entry inh, HCV inh, HCMV inh)
COc1ccc(C(=O)c2oc3ccccc3c2NC(C)=O)cc1	HCV inh 6.3µM, Marburg entry inh inconclusive
CC12CC[C@H]3[C@@H](CCC4(O)C[C@H](O)CCC34/C=N/NC(=O)Cc3ccccc3)C1(O)CCC2C1=CC(=O)OC1 (some centres undefined)	Lassa entry inh inconclusive, HCMV inh -66, Marburg entry inh inconclusive
NS(=O)(=O)c1ccc(NC(=O)CCC(=O)c2ccc(Cl)s2)cc1	HCMV inh -95
COc1ccc(S(=O)(=O)N2CCOCC2)cc1NC(=O)CN(C)CC(=O)Nc1cccc(F)c1	none (no result: Lassa entry inh, Marburg entry inh)
CC12CC[C@H]3[C@@H](CCC4(O)C[C@H](O)CCC34/C=N/NC(=O)c3ccccc3[N+](=O)[O-])C1(O)CCC2C1=CC(=O)OC1 (some centres undefined)	Lassa entry inh inconclusive, HCMV inh -78, Marburg entry inh inconclusive
Cc1nn(-c2cccc([N+](=O)[O-])c2)c(N)c1-c1ccccc1	HCMV inh -61, Marburg entry inh inconclusive
Cc1ccc(S(=O)(=O)N2CCCCC2)cc1NC(=O)Cc1cccs1	none (no result: Lassa entry inh, Marburg entry inh)
COc1ccccc1-n1cc(-c2ccccc2)c2c(=S)nc[nH]c21	HCMV inh -69 (no result: Lassa entry inh, Marburg entry inh)
CN(C)C(=O)CCc1ccc2c3c([nH]c2c1)[C@]1(CCC2CCCC2)[C@@H](C(=O)N2CCOCC2)C[C@H](CC(=O)NCc2cccc(C(F)(F)F)c2)C(=O)N1CC3	HCV inh 25µM, HCMV inh inconclusive (no result: Lassa entry inh, Marburg entry inh)
